TbPYK inhibitor – qHTS of Trypanosoma Brucei Inhibitors; Potency, µM (top dose mostly 76.8 µM), for inactives: top-dose activity, negative = inhibition, most hits filed as inhibitors; 0.12% of 410,000 active; TbPYK enzyme, Kinase-Glo Plus ATP luminescence, 45 min; note: % is set by controls: 0 for no effect and ±100 for the full control effect; nearly all actives have a fitted effect of over 50% in size
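Assay buffer: 50 mM TEA pH 7.2, 100 mM KCl, 10 mM MgCl2, 0.05% BSA, 0.01% Tween-20. Pyruvate kinase from T. brucei plus substrate met compound, then ADP (130 uM final). Luminescence was read post 45 min RT.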
RE007 growth inh – qHTS Assay for Inhibitors of the HIV-1 protein Vpr. S. pombe RE007 Vpr strain, BacTiter-Glo ATP luminescence, 24 h. Potency, µM (top dose mostly 92.2 µM), inactives show top-dose activity change, negative = less growth, actives largely listed as inhibitors. 0.21% of 360,000 active. AID 651644, 2012; active = well fitted falling curve with a large enough effect; inconclusive = small, poorly fitted or top-dose-only effect; inactive = no such curve, though single readings can be large or run the other way; note: % is set by controls: 0 for no effect and ±100 for the full control effect; nearly all actives have a fitted effect of over 50% in size
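Fission yeast strain RE007, carrying one chromosomally integrated HIV-1 vpr copy, was seeded at OD 0.01 in PMG+AL medium with 23 nL pinned compound. After 24 h at 30 °C and 99% humidity, viability was read by BacTiter-Glo luminescence.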
AmpC inh detg – qHTS Inhibitors of AmpC Beta-Lactamase (assay with detergent); AID 485294, 2010; AmpC hydrolysis of nitrocefin, absorbance 480 nm, 0.01% Triton; 0.041% of 370,000 active; Potency, µM (top dose mostly 114 µM), without a hit: top-dose activity change, negative = inhibition, hits mostly inhibitors;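 note: 0% = no-compound wells and -100% = no-enzyme wells; nearly all actives have a fitted effect of over 25% in size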
Target sequence (P00811 whole entry, looked up): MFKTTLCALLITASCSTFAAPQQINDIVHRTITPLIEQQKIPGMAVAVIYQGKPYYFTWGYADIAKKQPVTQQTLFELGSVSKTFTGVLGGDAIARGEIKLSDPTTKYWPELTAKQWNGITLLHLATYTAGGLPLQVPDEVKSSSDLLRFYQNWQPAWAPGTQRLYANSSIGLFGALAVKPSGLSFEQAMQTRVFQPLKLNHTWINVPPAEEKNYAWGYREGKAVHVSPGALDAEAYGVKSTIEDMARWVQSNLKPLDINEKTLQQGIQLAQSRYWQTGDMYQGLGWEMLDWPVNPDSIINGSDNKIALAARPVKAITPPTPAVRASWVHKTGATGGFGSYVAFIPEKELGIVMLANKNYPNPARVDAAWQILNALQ
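AmpC (5.3 nM in the dispensed reagent) in 20 mM phosphate pH 7.0 with 0.01% (detergent screen) or 0.0001% Triton X-100 was preincubated with compounds for 15 min at room temperature. Nitrocefin was then added from an 800 uM solution, and hydrolysis was followed at 480 nm.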
AmpC no deterg – qHTS Inhibitors of AmpC Beta-Lactamase (assay without detergent) | Potency, µM (doses to about 57.1 µM), for the others: at the top dose activity change, negative = inhibition, actives largely listed as inhibitors | 0.52% of 330,000 active | P00811 | AmpC nitrocefin hydrolysis, absorbance 480 nm, 0.0001% Triton | AID 485341, 2010;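 note: plate controls were no compound for no effect and no enzyme for full effect; nearly all actives have a fitted effect of over 20% in size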
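20 mM phosphate pH 7.0 + 0.01% (detergent screen) or 0.0001% Triton X-100; 5.3 nM AmpC reagent; cpd preinc 15 min RT; nitrocefin (800 uM stock) to start; A480 q20 s × 4 min; Activity was normalised to no-enzyme and no-compound control wells.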
Sm TGR inh – qHTS Assay for the Inhibitors of Schistosoma Mansoni Peroxiredoxins; Schistosoma mansoni thioredoxin glutathione reductase (TGR), Q962Y6; purified TGR, DTNB reduction, TNB absorbance 405 nm; Potency, µM (highest dose often 114 µM), without a hit: at the top dose activity change, negative = inhibition, most hits filed as inhibitors; 3% of 360,000 active; AID 485364, 2010; note: % is set by controls: 0 for no effect and ±100 for the full control effect; nearly all actives have a fitted effect of over 60% in size
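First, TGR (20 nM dispensed) and NADPH were mixed with compound. Second, a 15 min room-temperature incubation followed. Third, further NADPH and then DTNB were added to start the reaction. Finally, TNB absorbance was monitored kinetically.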
SARS PLpro yeast – qHTS of Yeast-based Assay for SARS-CoV PLP; S. cerevisiae expressing SARS-CoV PLpro, growth rescue; Potency, µM (top dose mostly 32.9 µM), without a hit: at the highest dose activity, positive = growth rescue, usual class: activators; 0.19% of 330,000 active; AID 485353, 2010; calls by dose curve; note: 0% is about no effect; nearly all actives have a fitted effect of over 55% in size
The depositor's hits bear a star; ? = inconclusive; . = no result shown; ! = not active in a repeat; [ ] = remark or other dose. Rows were chosen to be rich in hits. Some 3.3% of all compounds tested hit in one or more screens of this group. Unless noted, calls come from the whole dose curve; as a rule, active = well fitted curve in the direction sought with a large enough effect; inconclusive = small, poorly fitted or top-dose-only effect, or another doubt; inactive = no such curve, though single readings can be large; an effect the other way counts as inactive or inconclusive. Potency is the fitted concentration of half-maximal effect.

SMILES | TbPYK inhibitor | RE007 growth inh | AmpC inh detg | AmpC no deterg | Sm TGR inh | SARS PLpro yeast
O=C(NCC(c1ccco1)S(=O)(=O)c1cccs1)c1ccc(F)c(F)c1 (stereo not given) | -6.8% | . | 1.8% | . | 15.8µM* | .
O=C1SC(c2ccccc2)=C/C1=C\N1CCCCC1 | 0.1% | 0.3% | -12.0% | -25.1% | 0.0% | -9.8%
O=Nc1c(-c2ccccc2)cc2ccccn12 | -1.6% | 12.6µM* | -9.1% | 120.2% | -0.8% | -19.8%
COc1cc(CNc2ccc3[nH]c(=O)[nH]c3c2)cc(Br)c1OCC(=O)NC(C)(C)C | -7.9% | 13.4% | ? | 51.6% | 12.6µM* | 1.6%
Cc1[nH]c2ccccc2c1Cc1nnc(SCC(N)=O)o1 | -8.1% | 4.6% | ? | 4.6% | 44.7µM* | -4.0%
N#C/C(=C\c1ccc(N2CCOCC2)o1)C(=O)Nc1ccc(O)cc1 | -3.0% | 7.9% | -2.4% | -29.9% | . | -0.5%
O=C1CSC(=S)N1/N=C/c1cccnc1 | -17.8% | -0.8% | -2.0% | -11.6% | 6.31µM* | 4.1%
Cc1ccccc1NC(=O)Cn1c(CCC(=O)O)ccc1-c1cccs1 | -1.2% | 7.6% | -1.7% | -32.5% | 39.8µM* | -1.8%
N#CCC(=O)Nc1ccc(C(=O)OCC(=O)Nc2cccc3ccccc23)cc1 | -9.0% | -0.2% | . | . | . | .
CC(C)C(=O)Nc1cccc(-c2cnc3ccccc3n2)c1 | -7.7% | -14.9% | -13.0% | -7.3% | -2.7% | -5.8%
OC(COCc1ccco1)CN1CCN(C(c2ccccc2)c2ccccc2)CC1 (stereo not given) | -7.5% | -7.8% | -7.2% | 68.8% | -5.5% | -0.1%
O=C(CSc1nnc(-c2ccc(Cl)cc2)o1)N1CCc2ccccc21 | -2.4% | . | 14.8% | . | 5.1% | .
O=C(c1ccc(CS(=O)(=O)c2ccc(Br)cc2)o1)N1CCOCC1 | -2.0% | 15.3% | -2.9% | -6.0% | 44.7µM* | 5.5%
CCN(c1ccccc1)S(=O)(=O)c1nnc(NC(=O)c2ccco2)s1 | -4.8% | -3.5% | -12.5% | -23.9% | 20µM*! | 2.0%
COCCn1c(SCC(=O)N2CCCc3ccccc32)nnc1-c1ccco1 | -6.8% | 5.3% | -7.4% | -14.5% | ? | -0.2%
COC(=O)c1c(NC(=O)CCC(=O)O)sc2c1CCCCC2 | -7.6% | -2.7% | -0.4% | -9.9% | 2.4% | -4.0%
CCOc1ccc(/C=C2/SC(=O)NC2=S)cc1 | 4.2% | 4.2% | 0.7% | -23.8% | 44.7µM* | -28.7%
Cc1ccccc1-n1c(O)c(C(c2ccncc2)c2c(O)n(-c3ccccc3C)c(=O)[nH]c2=O)c(=O)[nH]c1=O | 2.2% | -1.9% | -4.5% | -6.9% | 1.12µM* | 2.1%
Cc1ccccc1NC(=O)Cn1nnc(C(=O)NCCc2ccccc2)c1N | 9.2% | . | -1.9% | . | 5.2% | .
c1cnc2nc(-c3ccc4c(c3)OCO4)cn2c1 | -0.6% | 22.1% | 10.5% | -2.1% | 13.4% | -3.1%
O=C1CC(N2CCC(Cc3ccccc3)CC2)C(=O)N1CCc1ccccc1 (stereo not given) | -0.9% | ? | -0.5% | 194.5% | 11.2µM* | -33.8%
Fc1ccccc1/C=C1\CCCC2=C1Nc1nnnn1C2c1ccccc1F (stereo not given) | -0.8% | -4.8% | -2.9% | -43.0% | 6.31µM* | -1.4%
Cn1c(=O)c2c(-c3ccccc3)n(-c3cccc(C#N)c3)cc2n(C)c1=O | -3.6% | . | -3.2% | . | -5.1% | .
CCOC(=O)C1CCCN(C2CC(=O)N(c3ccc(NC(C)=O)cc3)C2=O)C1 (stereo not given) | -15.4% | 0.1% | 4.7% | -10.4% | 44.7µM* | -2.1%
CCC(Sc1nc2c(sc3ccccc32)c(=O)n1CCCC(=O)NC1CCCC1)C(=O)Nc1cccc(OC)c1 (stereo not given) | 4.1% | . | 0.1% | . | 1.0% | .

Screening data deposited in PubChem by National Center for Advancing Translational Sciences (NCATS).
